# From PubChem BioAssay (NCATS)
# Records with an inconclusive call do not appear. Values without a mark were called inactive. Activity calls are given as the source filed them. Calls follow the shape of the dose curve; as a rule, active = well fitted curve in the direction sought with a large enough effect; inconclusive = small, poorly fitted or top-dose-only effect, or another doubt; inactive = no such curve, though single readings can be large or run the other way.
# Assay: qHTS for Inhibitors of the vitamin D receptor (VDR): Hit Validation using a Texas Red Assay (AID 602201)
# Conditions: VDR coregulator binding, Texas Red fluorescence polarization, agonist-bound VDR ligand-binding domain; series mostly up to 57.1 µM; activity, negative = inhibition: at the top concentration
# In short: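 After a 2-hour room-temperature incubation, polarization of Texas-Red emission was read (Ex 595 nm/Em 615 nm). Final mix contained 7 nM Texas Red, 1.5 uM VDR-LBD and LG19078.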
# % is scaled to controls: 0 for no effect and ±100 for the full control effect; potency is read from the fitted curve at half-maximal effect.
Compound,"activity, negative = inhibition [%]",Potency
O=C(/C=C/c1cc(Br)ccc1O)c1ccco1,3.4,–
CCN(CC)c1ccc(NC(=O)c2cccc(C)c2)cc1S(=O)(=O)Nc1ccccc1OC,-5.85,–
O=C1C=C(c2ccccc2)C(=O)N1Nc1ccccc1,–,3.55 µM (active)
Cc1cc(C(C2C(=O)CC(C)(C)CC2=O)C2C(=O)CC(C)(C)CC2=O)cc(C)c1OC(F)F,-17.3,–
Cc1cccc(/C=C/C(=O)c2ccc([N+](=O)[O-])o2)c1,–,1.78 µM (active)
O=C(Nc1ccccc1)c1nc(S(=O)(=O)Cc2ccccc2F)ncc1Cl,–,2.82 µM (active)
COc1ccc(Cl)cc1NC(=O)CCS(=O)(=O)c1nc(-c2cccs2)cc(C(F)(F)F)n1,–,11.2 µM (active)
CC(=O)N(C(C)=O)N1C(=O)C2C3c4ccccc4C(c4ccccc43)C2C1=O (stereo not given),-17.7,–
CCn1c(CSc2nnc(-c3ccncc3)n2CCOC)nc2cc(C(=O)O)ccc21,–,15.8 µM (active)
O=C1ON=C(c2ccccc2)/C1=C/c1ccc(O)cc1,-14.3,–
CCS(=O)(=O)c1oc(-c2ccc(F)cc2)nc1S(=O)(=O)c1ccccc1,–,7.08 µM (active)
O=C1NN(c2ccc(F)c(Cl)c2)C(=O)/C1=C\c1cccc(OC(=O)c2cccs2)c1,18.8,–
N#Cc1c(Nc2ccc(Cl)cc2)s[nH]c1=O,-3.75,–
O=C(Nc1cc(S(=O)(=O)N2CCOCC2)ccc1N1CCCC1)c1ccc(Cl)cc1,–,20 µM (active)
CCSc1nnc(NC(=O)c2nc(S(=O)(=O)Cc3ccc(F)cc3)ncc2Cl)s1,–,3.16 µM (active)
COc1ccc(C(=O)c2coc3c2C(=O)C(=O)c2ccccc2-3)cc1,–,5.62 µM (active)
CC(C)(C)c1nnc(NS(=O)(=O)c2ccc([N+](=O)[O-])cc2)s1,–,25.1 µM (active)
Cc1cc(C)nc(S/C=C/C(=O)c2ccccc2F)n1,–,7.94 µM (active)
c1ccc(CCc2nn3c(Cc4ccccc4)nnc3s2)cc1,–,28.2 µM (active)
Oc1cc2c(cc1C(c1ccc(Cl)c(Cl)c1)N1CCCC1)OCO2 (stereo not given),–,8.91 µM (active)

Compound,"activity, negative = inhibition [%]",Potency
CC(NC(=O)c1sc2cc([N+](=O)[O-])ccc2c1Cl)C(C)(C)C (stereo not given),–,3.55 µM (active)
COc1ccc(/C=C/C(=O)c2ccc([N+](=O)[O-])o2)cc1OC,–,10 µM (active)
CC1=NNC(=O)/C1=C\c1cn(-c2ccccc2)nc1-c1ccccc1,–,3.16 µM (active)
S=C(NNc1ccnc2cc(Cl)ccc12)Nc1ccccc1Cl,–,14.1 µM (active)
COc1ccc(C(Nc2cc(C)ccn2)c2ccc3ccc(C)nc3c2O)cc1 (stereo not given),–,14.1 µM (active)
CN(C)N=Nc1ccc2nc[nH]c2c1,0.94,–
CN1C(=O)/C(=N\OC(=O)c2ccccc2Cl)c2ccccc21,–,31.6 µM (active)
c1ccc(OCc2nn3c(Cn4nnc5ccccc54)nnc3s2)cc1,–,14.1 µM (active)
COc1ccccc1N1C(=O)C=C(Sc2nc(C)cc(C)n2)C1=O,–,14.1 µM (active)
Cc1ccc(C=Nc2ccc(N(C)C)cc2)o1,–,20 µM (active)
O=S(=O)(/C(=C/c1ccc(C(F)(F)F)cc1)c1nc2ccccc2[nH]1)c1ccccc1,-7.1,–
O=C(Oc1ccccc1/C=C\C(=O)c1cc2ccccc2o1)c1ccccc1,–,8.91 µM (active)
COc1cc(/C=C/C(=O)c2ccc(F)cc2)cc(OC)c1OC,-16.5,–
N#Cc1ccc(/C=C/C(=O)c2cccnc2)cc1,-11.7,–
CN1CCN(C(c2ccc(Br)cc2)c2cc(Cl)c3cccnc3c2O)CC1 (stereo not given),–,28.2 µM (active)
Cc1c(C(=O)Nc2nc(-c3ccccn3)cs2)oc2ccccc12,5.73,–
Nc1cc(S(=O)(=O)Nc2ccccc2Cl)ccc1N1CCCCC1,–,5.62 µM (active)
C#CCOc1ccc(/C=C2/C(=O)ON=C2C)cc1Br,-6.49,–
O=C1/C(=C/c2cccc([N+](=O)[O-])c2)CCc2ccccc21,–,31.6 µM (active)
O=C(O)CN1C(=O)/C(=C\c2cc(Br)ccc2OCc2ccc(F)cc2)SC1=S,-9.84,–
